Screening data as filed in PubChem.
Compounds with a hit are over-represented: about 19% of the library has one in this group of screens.
Shiga inhibitor – inhibitors of Shiga toxin in Vero cells | inhibition, % at 38.7 µM | Vero cells, Shiga toxin protein synthesis inhibition reporter | 9.2% of 290,000 active; in the data active means inhibition mostly above about 28%, no sharp cut-off; inactive means mostly below about 43%; further: 0% is about no effect
Pf growth 48h – P. falciparum growth inhibition at 48 hours (one generation). P. falciparum luciferase growth in erythrocytes, 48 h. Potency, µM (highest dose often 28.7 µM), inactives show at the top dose activity change, negative = inhibition, hits mostly inhibitors. 5.9% of 310,000 active. AID 504832; further: potency means the concentration at half of the fitted maximal effect; on the % scale 0 is the no-effect control and ±100 the full control effect
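Erythrocytes infected with P. falciparum carrying an integrated firefly luciferase reporter (2% hematocrit, 0.1% parasitemia final) were exposed to compounds in RPMI 1640 with 0.5% Albumax at 37 C, 5% CO2. Growth inhibition was scored as reduced luminescence.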
SARS PLpro yeast – blocks SARS-CoV papain-like protease in a yeast assay; S. cerevisiae expressing SARS-CoV PLpro, growth rescue; Potency, µM (titrated, usually from 32.9 µM), without a hit: at the highest dose activity, positive = growth rescue, actives largely listed as activators; 0.19% of 330,000 active; calls by dose curve; further: potency means the concentration at half of the fitted maximal effect; 0% is about no effect; nearly all actives have a fitted effect of over 55% in size
Cycloheximide cs – counter-screen hit for Shiga toxin inhibitors, cycloheximide; cell reporter, cycloheximide protein synthesis inhibition counterscreen; max response, %; 12% of 300,000 active; in the data active means max response mostly above about 13%, no sharp cut-off; inactive means mostly below about 14%; further: read at 38.3 µM for the half of the compounds with a filed dose; 0% is about no effect
Pf growth 96h – P. falciparum growth inhibition at 96 hour, primary screen for plastid delayed-death inhibitors; AID 504834; Potency, µM (top dose mostly 28.7 µM), inactives show at the top dose activity change, negative = inhibition, actives largely listed as inhibitors; 6.9% of 320,000 active; P. falciparum luciferase reporter growth, 96 h; further: potency means the concentration at half of the fitted maximal effect; on the % scale 0 is the no-effect control and ±100 the full control effect
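Two-generation exposure (96 h) targets delayed-death phenotype. Reporter parasites carrying integrated firefly luciferase, in red cells at 2% hematocrit and 0.05% parasitemia final, kept at 37 C, 5% CO2; luminescence loss indicates inhibition.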
AMA1-RON2 inh – AMA1-RON2 (P. falciparum) interaction inhibition; AlphaScreen AMA1-biotinylated RON2 peptide binding; Potency, µM (titrated, usually from 58.2 µM), for the others: at the highest dose activity change, negative = inhibition, actives largely listed as inhibitors; 0.2% of 360,000 active; AID 720542;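 further: potency means the concentration at half of the fitted maximal effect; 0% = vehicle wells and -100% = peptide control; nearly all actives have a fitted effect of over 45% in size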
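AMA1 (3D7) with his tag at 25 nM final met compounds first, then biotinylated RON2 peptide at 25 nM; detection used donor plus acceptor beads, 10 µg/mL apiece, read by AlphaScreen after 30 min at room temperature.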
* marks the source's active call; other numbers are inactive results; [ ] = another dose, or the depositor's remark. Unless noted, the call rests on the fitted dose curve; in most records, active means well fitted curve in the direction sought with a large enough effect; inconclusive means small, poorly fitted or top-dose-only effect, or another doubt; inactive means no such curve, though single readings can be large; an effect the other way counts as inactive or inconclusive.

N#Cc1ccccc1OCc1cccc(S(=O)(=O)N2CCOCC2)c1 was read as Pf growth 48h inconclusive, SARS PLpro yeast 14%, Pf growth 96h inconclusive and AMA1-RON2 inh -2%.
`COc1cccc(CC2(CO)CCCN(Cc3cn[nH]c3-c3ccc(F)cc3)C2)c1` (stereo not drawn) gave Shiga inhibitor -11, Pf growth 48h inconclusive, SARS PLpro yeast 0%, Cycloheximide cs -3, Pf growth 96h 256% and AMA1-RON2 inh 0%.
O=C(NC(=S)N1CCN(c2ccc(C(F)(F)F)cc2[N+](=O)[O-])CC1)c1cccs1 was read as Shiga inhibitor -7, Pf growth 48h -6%, SARS PLpro yeast -39%, Cycloheximide cs -3, Pf growth 96h 4.1µM* and AMA1-RON2 inh -5%.
`CC(=O)Oc1cccc(Nc2ncnc3ccccc23)c1` gave Pf growth 48h -11%, SARS PLpro yeast 3%, Cycloheximide cs 19*, Pf growth 96h 39% and AMA1-RON2 inh 7%.
`O=C(Nc1ncc([N+](=O)[O-])s1)c1ccco1` gave Shiga inhibitor 68*, Pf growth 48h 163%, SARS PLpro yeast -22%, Cycloheximide cs 37*, Pf growth 96h 107% and AMA1-RON2 inh -12%.
Cc1ccc(C[n+]2ccccc2)cc1 was read as Pf growth 48h 9.3µM*, SARS PLpro yeast 9%, Pf growth 96h inconclusive and AMA1-RON2 inh -4%.
For COc1ccc(C(C(=O)NCc2ccccc2)N(Cc2ccco2)C(=O)c2snc(C(N)=O)c2N)cc1 (stereo not drawn) the results were Shiga inhibitor 7, Pf growth 48h inconclusive, SARS PLpro yeast -2%, Cycloheximide cs -2, Pf growth 96h 1% and AMA1-RON2 inh -22%.
`CCN1C=CC(=C2C(=O)c3ccccc3C2=O)C=C1` gave Shiga inhibitor -32, Pf growth 48h inconclusive, SARS PLpro yeast -26%, Cycloheximide cs -9, Pf growth 96h inconclusive and AMA1-RON2 inh -10%.
For CCOc1ccc(-n2c(C)c3c(C)nnc(C)c3c2C)cc1 the results were AMA1-RON2 inh -7%.
`Cc1cccc2c(=O)c(C(=O)NCc3cccs3)c[nH]c12` gave AMA1-RON2 inh -8%.
For Cc1ccccc1-c1nnn(CC(=O)N2CCN(C(=O)c3ccco3)CC2)n1 the results were Pf growth 48h 4%, SARS PLpro yeast 1%, Pf growth 96h -3% and AMA1-RON2 inh -20%.
`CCOC(=O)c1cc(C(=O)OCC)c(=O)[nH]c1N1CCCCC1` gave Shiga inhibitor 4, Pf growth 48h inconclusive, SARS PLpro yeast 2%, Cycloheximide cs -2, Pf growth 96h inconclusive and AMA1-RON2 inh -2%.
CCNC(=O)C1CCCN(C(=O)c2cccc3ccccc23)CC1 (stereo not drawn) was read as AMA1-RON2 inh -1%.
For FC(F)(F)c1cnc2c(-c3ccc(Cl)cc3Cl)noc2c1 the results were Shiga inhibitor 3, SARS PLpro yeast -6%, Cycloheximide cs -4, Pf growth 96h -2% and AMA1-RON2 inh 37%.
Screening Nc1nnc(SCC(=O)Nc2ccccc2)s1 returned Shiga inhibitor 8, Pf growth 48h 0%, SARS PLpro yeast 0%, Cycloheximide cs 10*, Pf growth 96h 35% and AMA1-RON2 inh 15%.
Screening O=C(c1cc(S(=O)(=O)N2CCOCC2)c(Cl)cc1Cl)N1CCCC1 returned Pf growth 48h 15%, SARS PLpro yeast -4%, Pf growth 96h inconclusive and AMA1-RON2 inh -2%.
Screening Oc1ccc(/C=N/N2CCN(C3c4ccccc4-c4ccccc43)CC2)c(O)c1 returned Shiga inhibitor -10, Pf growth 48h -4%, SARS PLpro yeast -3%, Cycloheximide cs -2, Pf growth 96h -10% and AMA1-RON2 inh -14%.
